Assay outcomes as filed in PubChem.
KDM5B inhibitor: blocks human KDM5B histone demethylase activity | Q9UGL1 | KDM5B demethylase, FDH-coupled NADH fluorescence (FDH is formaldehyde dehydrogenase) | Potency, µM (highest dose often 57.7 µM), usual class: inhibitors | 2.6% of 220,000 active | AID 1347165; active = well fitted inhibition curve with a large enough effect; note: 0% is about no effect; nearly all actives have a fitted effect of over 70% in size
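Measured: NADH fluorescence change, 30 min, RT. System: KDM5BΔAP 200 nM final, H3K4me3 peptide, α-KG, Fe(II), ascorbate, NAD⁺ plus FDH, pH 7.5 HEPES. Compounds: titrated, 10 min pre-incubation with enzyme.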
* marks the source's active call; other numbers are inactive results; i = inactive. Many of the other results were omitted from the sample, so hits are more common in it than they were. Potency is the fitted concentration of half-maximal effect.

SMILES	KDM5B inhibitor
CCc1[nH]nc2c1C1(C(=O)Nc3ccc(Cl)cc31)C(C#N)=C(N)O2 (centres undefined)	i
COCC(=O)N[C@@H]1CN(C(=O)C2CC2)CC[C@@H]1c1nc(C)no1	i
COc1ccc(-c2cnc3[nH]cc(CC(=O)N4CCN(c5ccccn5)CC4)c3c2)cc1	28µM*
Cc1c(CN2CCCC(c3ccc(C(=O)O)cc3)C2)cnn1C (centres undefined)	i
O=C(O)c1ccc(COc2ccc(Cl)cc2)s1	i
COc1ccc(Cn2c(=O)c3ccccc3n3c(-c4cccc(OC)c4O)nnc23)cc1	i
CC1CCN(C(=O)CCNC(=O)c2ccccc2Cl)CC1	i
COc1cccc(CN2CCCOCCNC(=O)CC2)c1OC	i
COCCn1c(=O)c2c(nc(-n3nc(C)c(C)c3C)n2Cc2cccc(C)c2)n(C)c1=O	i
CC1CCC(NC(=O)c2ccc3ccccc3n2)CC1 (centres undefined)	i
CCC(Oc1ccc(F)cc1)C(=O)NCc1csc(-c2ccccc2)n1 (centres undefined)	i
N#Cc1ccc(C(=O)NCc2nnc3ccc(-c4ccc(F)cc4)nn23)cc1	28µM*
Cc1cc(C)c(NC(=O)COC(=O)c2cccc(C)c2O)c(Cl)c1	i
COCC(=O)NC[C@@H]1C=C(C)[C@H](CC(=O)N2CCCC2)C[C@H]1C(C)C	i
O=C(CC1CCCCC1)N1CCN(c2cc(-c3ccccc3)[nH]n2)CC1	i
O=C(Nc1ccc2c(c1)CN(Cc1ccccc1F)C(=O)CO2)c1ccccc1F	i
Cc1nc(NC(=O)Cn2nc3c(cc2=O)CCCC3)sc1C	i
CC1(C(=O)NCc2cc3n(n2)CCCN(S(C)(=O)=O)C3)CCCCO1 (centres undefined)	i
Cc1oc2cc(OC(=O)c3cccs3)ccc2c(=O)c1-c1ccccc1	i
CCOc1ccc(NC(=O)CCc2nc(-c3ccc(C)n(C(C)C)c3=O)no2)cc1	i
O=C(Nc1nn(Cc2ccc(F)cc2)cc1Cl)c1nc2ncccn2n1	i
CCC(CC)COC(=O)C(C#N)c1nc2ccccc2nc1N1CCN(C)CC1 (centres undefined)	i
COc1ncc(-c2cnc3[nH]cc(CC(=O)N4CCOCC4)c3c2)cn1	i
O=C(CSc1ncnc2ccccc12)N(C1CCCC1)C1CCS(=O)(=O)C1 (centres undefined)	i
O=C1CO[C@H]2CN(Cc3c[nH]c4ccccc34)C[C@H]2N1Cc1ccc(F)cc1	i
SMILES	KDM5B inhibitor
CCCCn1cnc2c1c(=O)n(CC(=O)c1cc(C)n(C3CC3)c1C)c(=O)n2Cc1ccccc1	i
O=C(NCCc1ccccn1)c1cccnc1OC1CCNCC1	28µM*
CC(C)(C)c1cc(CSc2nc3ccccc3s2)cc(C(C)(C)C)c1O	i
Cc1ccc(C(=O)N2CCCn3cc(-c4cccc(C#N)c4)nc32)cc1	32µM*
O=C(NCc1cccnc1)C1CCN(C(=O)N2CC3CC(C2)[C@H]2CCCC(=O)N2C3)CC1 (some centres undefined)	i
COc1ccc(-c2ccnc(N[C@H]3CO[C@H]4[C@@H]3OC[C@@H]4NC(=O)CCCC(=O)O)n2)cc1	32µM*
CN1CC(=O)N(C2CCNCC2)Cc2c(NCCCc3ccccc3)ncnc21	i
Cc1ccccc1CN1C(=O)C(O)(CC(=O)c2ccc(F)cc2)c2cc(Cl)ccc21 (centres undefined)	i
CN(Cc1cnn(C)c1)c1ccc(-c2nc(COc3ccccc3)no2)cn1	i
CNC(=O)c1cccc(-c2cnc(NC(=O)Cc3ccccc3)c3c2CCO3)c1	i
Cc1ccc(C(NC(=O)C2CCCCC2)c2ccccc2)cc1 (centres undefined)	i
Cc1cccnc1NC(=O)C1CC(=O)N(Cc2ccc(F)cc2)C1 (centres undefined)	i
Fc1cccc(CN2CCNc3cc(Nc4cccnc4)ncc3C2)c1	i
O=C(c1ccc2nccn2c1)N(Cc1c(F)cccc1Cl)C1CC1	i
CC1CCN(CC(=O)N(C)CC(=O)Nc2ccc(Cl)c(C(F)(F)F)c2)CC1	i
O=C(Nc1ccccc1)N1CCC(Oc2ccccc2-c2nc(-c3ccccc3)no2)C1 (centres undefined)	32µM*
O=C(NCc1cccnc1)c1nc(-c2ccccc2)c2ccccn12	i
Cc1cc(C)c(CNC(=O)c2cc(-c3ccnn3C)cc3c2OCCN3C)c(=O)[nH]1	35µM*
COc1ccc(CNC(=O)NOCc2ccccc2)cc1	i
COc1ccc(-c2[nH]nc3ncc(-c4ccc(OC)nc4)nc23)c(C)c1	i
O=C(NCCc1noc(-c2ccncc2)n1)NC1CCCCC1	i
COc1ccc(Cl)cc1NC(=O)Cn1nc(-c2ccc(C)c(C)c2)ccc1=O	i
Cn1cnnc1CC1CCN(C(=O)CCc2nc3ccccc3[nH]c2=O)CC1	25µM*
O=C(Nc1ccccc1F)N1CCCCCC1CN1CCCC1 (centres undefined)	i
O=C(COc1ccccc1Cl)c1ccccc1	i
COc1ccc(S(=O)(=O)N2CCCCC2)cc1NC(=O)Cc1cccs1	i
CCOc1ccc(S(=O)(=O)N(CC(=O)Nc2cccc(C)c2)c2ccccc2)cc1	i
O=C(Nc1ccc(F)cc1F)Nc1ncc(Cl)cc1Cl	i
